Test [1] relates to Plasmodium falciparum Sir2 (PF13_0152, Sir2A). In words: Plasmodium falciparum Sir2A binding compounds – biochemical, small-molecule microarray, 635 nm fluorescence, primary screen (AID 1098).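 Also: score merges spot fluorescence intensity with its signal-to-noise ratio.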 The note with it: fluorescence 635 nm, higher = more signal.
A short description of test [2]: probe aDKK1 binding to arrayed compounds – biochemical, biotinylated probe, 635/667 nm fluorescence, primary screen (AID 1099).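 Also: score merges 667nm spot fluorescence with signal to noise across triplicate slides.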 The note with it: small-molecule microarray, higher = more signal.
Test [3] in a line: probe aCHRDL2 binding to arrayed compounds – biochemical, biotinylated probe, 635/667 nm fluorescence, primary screen (AID 1100). The note with it: small-molecule microarray, higher = more signal.
Test [4] can be described thus: change in splice reporter luminescence, either direction, cell-based, HEK293, spliceosome inhibition project, primary screen (AID 1101).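 Also: HEK293 cells carrying a splicing-competent luciferase reporter gene; test concentration not given here.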 The note with it: HEK293 splicing luciferase reporter, 24 h, higher = more signal, called active from +8 up or from −8 down.
The target in test [5] is Fibroblast growth factor 10 (Homo sapiens) (UniProt O15520). The experiment in a line: compounds binding fibroblast growth factor 10 – biochemical, small-molecule microarray, 635 nm fluorescence, primary screen (AID 1102). The note with it: FGF10 binding, fluorescence 635 nm, higher = more signal.
Test [6] concerns glycogen synthase kinase-3 (GSK3A per assay name; protocol says GSK3B). The experiment in a line: compounds binding glycogen synthase kinase-3 – biochemical, small-molecule microarray, 635 nm fluorescence, GSK3A, primary screen (AID 1103). Also: the record names both GSK3A and GSK3B. The settings on record: fluorescence 635 nm, higher = more signal.
Test [7] concerns the target Epidermal growth factor receptor (Homo sapiens) (UniProt P00533). In words: compounds binding epidermal growth factor receptor – biochemical, small-molecule microarray, 635 nm fluorescence, primary screen (AID 1104).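 Also: score merges 667 nm emission intensity with spot signal to noise over triplicate slides.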 The note with it: EGFR binding, higher = more signal.
In test [8] the target is Follistatin-related protein 3 (Homo sapiens) (UniProt O95633). In words: compounds binding follistatin-related protein 3 – biochemical, small-molecule microarray, 635 nm fluorescence, primary screen (AID 1105).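 Also: score merges emission near 667 nm and signal to noise per printed spot across three slides.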 The note with it: FSTL3 binding, higher = more signal.
The target of test [9] is Dickkopf-related protein 1 (Homo sapiens) (UniProt O94907). In words: small molecules binding DKK1 protein – biochemical, small-molecule microarray, 635 nm fluorescence scan, primary screen (AID 1106).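 Also: score merges emission near 667 nm with signal to noise over three replicate slides.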 The note with it: higher = more signal.
Test [10] has as its system Inhibin beta A chain (activin A). The experiment in a line: small molecules binding activin A – biochemical, small-molecule microarray, 635 nm fluorescence scan, primary screen (AID 1107).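 Also: mouse activin A protein probed at 4.33 µg/mL on printed slides; score merges bound-protein fluorescence near 667 nm with spot signal-to-noise.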 The settings on record: INHBA, higher = more signal.
The subject of test [11] is Human papillomavirus type 1a protein E7 (residues 44-93). The experiment in a line: small molecules binding HPV E7 44-93 – biochemical, small-molecule microarray, residues 44-93, 635 nm fluorescence, primary screen (AID 1108).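 Also: E7 fragment applied at 1 µg/mL in TBST for 1 h at 4 C; score combines spot fluorescence with its signal to noise ratio.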 The note with it: fluorescence 635 nm, higher = more signal.
A short description of test [12]: hepatitis C replication reporter changes, two-sided – Huh7 cells, luciferase reporter, HCV replication inhibitor project, primary screen (AID 1109).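 Also: huh7 hepatoma cells harbouring a luciferase neomycin HCV replicon reporter; luciferase luminescence as measure of HCV replicon replication; test concentration not given here.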 The settings on record: Huh7 HCV replicon luciferase reporter, 48 h; higher = more signal.
Test [13] deals with Left-right determination factor 2 (Homo sapiens) (UniProt O00292). In words: small molecules binding LEFTY2 protein – biochemical, small-molecule microarray, 635 nm fluorescence scan, primary screen (AID 1110). The note with it: higher = more signal.
Test [14] deals with Calmodulin-1 (Homo sapiens) (UniProt P0DP23). The experiment in a line: small molecules binding calmodulin-1 with EGTA – biochemical, small-molecule microarray, Cy5-labelled CALM1, profiling panel (AID 1111).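 Also: labelled calmodulin applied in Tris saline Tween buffer holding calcium plus EGTA and DTT.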 The settings on record: Cy5-CALM1 binding fluorescence, higher = more signal.
The target is the same in test [15]. The experiment in a line: small molecules binding Ca-loaded calmodulin-1 – biochemical, small-molecule microarray, Cy5-labelled CALM1, plus calcium, artefact control for SMM control-protein annotation, profiling panel (AID 1112).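 Also: score merges spot fluorescence with signal to noise from triplicate slides.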 The settings on record: Cy5-CALM1 binding fluorescence, higher = more signal.
Test [16] can be described thus: probe aWnt5a binding to arrayed compounds – biochemical, biotinylated probe, 635/667 nm fluorescence, primary screen (AID 1113).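 Also: score merges 667 nm fluorescence intensity with signal-to-noise per printed feature.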 The note with it: small-molecule microarray, higher = more signal.
The nature of test [17]: probe aShh binding to arrayed compounds – biochemical, biotinylated probe, 635/667 nm fluorescence, primary screen (AID 1114).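 Also: probe is biotin-labelled aShh protein from a stem cell growth factor screen; measures binding of labelled protein to compounds printed on the slide; score merges feature fluorescence at 667 nm with signal-to-noise.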 The note with it: small-molecule microarray, higher = more signal.
Test [18] in a line: probe aNog binding to arrayed compounds – biochemical, biotinylated probe, 635/667 nm fluorescence, primary screen (AID 1115).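 Also: probe is biotinylated aNog protein used at 0.15 µg/mL for 1 h at 4 C; z-score combines 667 nm fluorescence of each spot with its signal to noise.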 The note with it: small-molecule microarray, higher = more signal.
For test [19], the target named is Torsin-1A-interacting protein 1 (Homo sapiens) (UniProt Q5JTV8). In words: compound microarray binding of lysate hLAP1 – cell lysate, small-molecule microarray, COS7 lysate, 635/667 nm fluorescence, primary screen (AID 1116). The settings on record: 635 nm fluorescence, higher = more signal.
Test [20] has as its target Alpha-bungarotoxin (Bungarus multicinctus) (UniProt P60615). In words: compounds binding labelled alpha-BTX control protein – biochemical, small-molecule microarray, Alexa647 label, 635/667 nm fluorescence, artefact control for SMM control protein annotation, profiling panel (AID 1117). The note with it: alpha-BTX-A647 binding fluorescence, higher = more signal.

Molecules are shown by their SMILES. The source made the active and inactive calls.

Sequence of Follistatin-related protein 3 (Homo sapiens) (O95633 whole entry, looked up): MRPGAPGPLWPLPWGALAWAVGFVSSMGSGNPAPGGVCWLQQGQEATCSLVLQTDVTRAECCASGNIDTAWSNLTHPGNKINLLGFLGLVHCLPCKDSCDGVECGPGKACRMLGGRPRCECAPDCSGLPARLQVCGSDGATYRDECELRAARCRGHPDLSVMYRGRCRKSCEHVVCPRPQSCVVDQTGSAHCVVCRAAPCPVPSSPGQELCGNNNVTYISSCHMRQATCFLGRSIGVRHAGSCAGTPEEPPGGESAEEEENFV
Sequence of Left-right determination factor 2 (Homo sapiens) (O00292 whole entry, looked up): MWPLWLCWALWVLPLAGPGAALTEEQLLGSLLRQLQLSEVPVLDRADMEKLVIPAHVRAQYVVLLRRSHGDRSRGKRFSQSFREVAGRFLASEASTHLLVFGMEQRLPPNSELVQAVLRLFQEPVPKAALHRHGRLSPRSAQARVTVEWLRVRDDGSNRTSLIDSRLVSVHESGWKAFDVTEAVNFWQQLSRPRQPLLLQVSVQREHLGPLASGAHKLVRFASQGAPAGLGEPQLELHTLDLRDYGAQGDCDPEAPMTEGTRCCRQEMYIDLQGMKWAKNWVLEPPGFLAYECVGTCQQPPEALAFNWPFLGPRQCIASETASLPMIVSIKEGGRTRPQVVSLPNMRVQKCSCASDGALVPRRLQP
Sequence of Alpha-bungarotoxin (Bungarus multicinctus) (P60615 whole entry, looked up): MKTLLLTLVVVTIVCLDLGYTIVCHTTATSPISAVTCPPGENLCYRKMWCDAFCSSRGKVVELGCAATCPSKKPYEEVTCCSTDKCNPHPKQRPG
Sequence of Torsin-1A-interacting protein 1 (Homo sapiens) (Q5JTV8 whole entry, looked up): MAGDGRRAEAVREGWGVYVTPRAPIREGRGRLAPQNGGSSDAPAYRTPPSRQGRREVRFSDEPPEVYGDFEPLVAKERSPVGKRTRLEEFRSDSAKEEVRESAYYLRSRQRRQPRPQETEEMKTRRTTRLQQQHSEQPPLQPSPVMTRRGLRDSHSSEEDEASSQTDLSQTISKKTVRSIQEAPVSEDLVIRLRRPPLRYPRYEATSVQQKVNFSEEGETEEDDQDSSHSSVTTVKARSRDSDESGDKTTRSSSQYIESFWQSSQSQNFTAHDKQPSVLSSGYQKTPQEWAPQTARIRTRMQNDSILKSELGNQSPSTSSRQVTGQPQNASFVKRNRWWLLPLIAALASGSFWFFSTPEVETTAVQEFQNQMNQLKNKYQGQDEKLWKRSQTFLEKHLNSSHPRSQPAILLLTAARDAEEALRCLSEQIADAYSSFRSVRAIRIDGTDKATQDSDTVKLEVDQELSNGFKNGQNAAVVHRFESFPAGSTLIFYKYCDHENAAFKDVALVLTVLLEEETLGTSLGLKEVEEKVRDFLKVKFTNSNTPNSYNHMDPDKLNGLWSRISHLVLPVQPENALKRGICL
Sequence of Epidermal growth factor receptor (Homo sapiens) (P00533 whole entry, looked up): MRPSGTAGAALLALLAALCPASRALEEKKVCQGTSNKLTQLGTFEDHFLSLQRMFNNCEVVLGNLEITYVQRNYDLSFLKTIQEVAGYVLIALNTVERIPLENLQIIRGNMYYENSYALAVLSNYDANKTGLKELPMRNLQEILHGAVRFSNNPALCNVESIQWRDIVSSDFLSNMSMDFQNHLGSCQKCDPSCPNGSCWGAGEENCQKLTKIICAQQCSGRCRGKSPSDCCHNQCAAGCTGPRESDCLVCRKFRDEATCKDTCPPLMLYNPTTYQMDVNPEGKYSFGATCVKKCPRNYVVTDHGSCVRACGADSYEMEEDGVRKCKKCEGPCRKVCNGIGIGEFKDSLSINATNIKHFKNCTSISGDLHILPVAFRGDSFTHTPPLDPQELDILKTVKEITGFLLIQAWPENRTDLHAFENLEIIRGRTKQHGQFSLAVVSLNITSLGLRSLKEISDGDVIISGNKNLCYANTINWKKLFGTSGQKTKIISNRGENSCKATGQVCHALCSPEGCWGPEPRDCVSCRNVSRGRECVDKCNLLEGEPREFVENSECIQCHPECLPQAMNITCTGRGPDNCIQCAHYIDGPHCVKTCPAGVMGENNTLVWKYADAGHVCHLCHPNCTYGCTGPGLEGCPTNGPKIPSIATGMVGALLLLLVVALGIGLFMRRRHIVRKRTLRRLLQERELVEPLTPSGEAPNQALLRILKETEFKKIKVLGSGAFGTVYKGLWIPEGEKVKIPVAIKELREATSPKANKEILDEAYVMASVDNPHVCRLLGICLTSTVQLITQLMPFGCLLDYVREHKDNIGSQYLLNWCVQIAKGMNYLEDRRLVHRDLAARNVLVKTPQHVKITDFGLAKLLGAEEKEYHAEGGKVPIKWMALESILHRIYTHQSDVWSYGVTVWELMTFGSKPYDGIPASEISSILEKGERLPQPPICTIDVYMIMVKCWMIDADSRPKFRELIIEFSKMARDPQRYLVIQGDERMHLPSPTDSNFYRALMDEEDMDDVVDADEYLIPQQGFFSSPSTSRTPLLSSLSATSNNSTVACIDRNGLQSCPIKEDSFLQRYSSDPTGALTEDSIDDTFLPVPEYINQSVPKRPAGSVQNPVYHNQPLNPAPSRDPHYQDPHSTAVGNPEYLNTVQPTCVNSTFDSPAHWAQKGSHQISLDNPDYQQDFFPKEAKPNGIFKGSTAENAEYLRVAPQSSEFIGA
Sequence of Fibroblast growth factor 10 (Homo sapiens) (O15520 whole entry, looked up): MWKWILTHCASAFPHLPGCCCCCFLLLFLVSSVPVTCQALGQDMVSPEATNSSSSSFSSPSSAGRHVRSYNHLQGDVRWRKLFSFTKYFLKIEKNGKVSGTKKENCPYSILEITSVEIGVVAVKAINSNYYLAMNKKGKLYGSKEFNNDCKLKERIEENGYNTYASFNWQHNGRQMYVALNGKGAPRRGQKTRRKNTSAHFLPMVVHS
Sequence of Dickkopf-related protein 1 (Homo sapiens) (O94907 whole entry, looked up): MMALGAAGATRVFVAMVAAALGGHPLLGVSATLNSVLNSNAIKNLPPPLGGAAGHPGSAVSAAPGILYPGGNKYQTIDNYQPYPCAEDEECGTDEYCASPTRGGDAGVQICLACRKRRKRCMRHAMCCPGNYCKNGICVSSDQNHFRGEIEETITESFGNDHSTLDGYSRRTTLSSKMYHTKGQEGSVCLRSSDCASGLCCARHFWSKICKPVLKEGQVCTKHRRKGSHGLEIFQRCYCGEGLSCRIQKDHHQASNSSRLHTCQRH

For the compound `CC(C)(C)OC(=O)CC[C@@]1(C(=O)NCCN2CCOCC2)N=C(c2ccc(OCCCO)cc2)O[C@@H]1c1ccccc1`, the composite z-score in test [1] amounted to 1.48; in test [2], 1.06; in test [3], 1.11; in [5], 1.01; in test [6] it was 0.896; in [7], 0.335. In addition, the composite z-score in test [8] came to 1.05; in [9], 0.126; in test [10], 0.767; in test [11] it was 0.925; in test [13], 0.356; in [14] it was 1.59. Further, the composite z-score in [15] is 0.53; in test [16], 0.0095; in test [17], -0.138; in test [18], -0.193; in test [19] it was 0.414; in test [20], 2.08. Further, the figures for the z-score in [4] and in test [12] were -1.16 (inactive) and 0.988, respectively.

For `COC(=O)C(CC#Cc1ccc2c(c1)[C@]1(C(=O)N2)[C@H](C(=O)NC[C@H](O)c2ccccc2)[C@H]2C(=O)O[C@H](c3ccccc3)[C@H](c3ccccc3)N2[C@@H]1c1ccc(OCCO)cc1)C(=O)OC`, the composite z-score in [1] came out at 1.71; in test [2], 1.61; in [3], 0.0724; in [5] it was 1.3; in test [6], 1.3; in [7] it was 0.767. The composite z-score is 1.46 in test [8]; 1.14 in test [9]; 1.21 in [10]; 1.45 in test [11]; 0.696 in test [13]; 1.5 in [14]. For the same compound, the composite z-score in [15] turned out to be 1.1; in [16], 0.174; in test [17] it was 0.986; in [18], 0.945; in test [19] it was 0.053; in [20] it was 2.23. The z-score was 0.0839 (inactive) in test [4] and -1.95 in [12].

With `CN(C)C(=O)[C@@]1(CCC(=O)OC(C)(C)C)N=C(c2ccc(OCCCO)cc2)O[C@H]1c1ccccc1`, the composite z-score in [1] was 1.75; in [2], 0.559; in test [3] it was 0.401; in [5] it was 0.0744; in test [6] it was 0.556; in [7] it was -0.58. For the same compound, the composite z-score is -0.725 in test [8]; -0.887 in test [9]; 0.366 in test [10]; 1.49 in test [11]; -0.964 in test [13]; 1.03 in [14]. Moreover, the composite z-score in test [15] was found to be 1; in [16], 0.0733; in test [17] it was 0.357; in test [18] it was 0.546; in test [19], 1.41; in test [20], 0.575. Further, the z-score is -0.919 (inactive) in test [4] and -1.01 in [12].

With `C=C[C@@H](COC(C)=O)N(Cc1ccc([N+](=O)[O-])cc1)S(=O)(=O)c1ccc(Br)cc1`, the composite z-score in [1] is 0.566; in test [2] it was 0.965; in test [3], 0.992; in test [5], 0.599; in test [6], 0.283; in [7], 0.292. In addition, the composite z-score is 0.352 in test [8]; -0.0075 in test [9]; 0.663 in [10]; -0.541 in test [11]; 0.59 in test [13]; 0.989 in [14]. Further, the composite z-score in test [15] was 0.729; in test [16], -0.0597; in test [17] it was -0.0709; in test [18], 0.392; in [19], 0.546; in test [20], 1.78. The figures for the z-score in test [4] and in [12] were -0.807 (inactive) and -0.365, respectively.

As to `COc1ccc(C(=O)Nc2cccc(CN3C(=O)[C@]4(O[C@H](CC(=O)N5CCC[C@H]5CO)[C@@H]([Si](C)(C)c5ccc(OC)cc5)[C@@H]4C)c4ccccc43)c2)cc1`, the composite z-score in test [1] is 1.27; in [2] it was -0.202; in test [3], -0.067; in [5] it was 0.703; in [6], 1.12; in test [7] it was 0.317. Moreover, the composite z-score in test [8] is 0.737; in [9] it was 0.65; in test [10], -0.0762; in [11] it was 1.23; in test [13], 0.419; in test [14], 0.418. The composite z-score in [15] is 0.252; in test [16], -0.0285; in test [17], -0.0959; in test [18], 0.0733; in [19] it was 1.06; in test [20], 0.954. Besides, the values for the z-score in [4] and in test [12] were -0.0342 (inactive) and -2.84, respectively.
